Sampled rows, rich in hits. Any-hit rate of the full collection: about 1.8%.
TRPML1 inh: inhibitors of human TRPML1 channel; Q9GZU1; TRPML1-inducible cells, Ca2+ dye fluorescence, FDSS; active compounds read low; inhibition of EC80 agonist-evoked calcium signal; activity change, negative = inhibition, % (no concentration beside the values); hit rate 0.02% among 390,000; in the data active = activity change below about -50%; inconclusive = between about -30% and that limit;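 note: stimulus is agonist 54-4 at its EC80 concentration; % is set by controls: 0 for no effect and ±100 for the full control effect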
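TRPML1-DL cells, Tet-induced overnight (~16 h, 37 °C) at 1,500 cells/well, were loaded with Ca8 no-wash dye plus quencher for 45-90 min at room temperature. Compounds were pinned during FDSS kinetic reading; agonist 54-4 at EC80 (4 uM final) then added.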
HEK293 tox: cytotoxicity in counter-screen for GLP-1R inverse agonists. HEK293 cAMP-luciferase reporter cells, luminescence, 24 h. Potency, µM (top dose mostly 38.3 µM), inactives show top-dose activity change, negative = inhibition, hits mostly inhibitors. hit rate 0.13% among 410,000. AID 624418;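 note: loss of luciferase light is scored as toxicity; potency is the fitted concentration of half-maximal effect; % is set by controls: 0 for no effect and ±100 for the full control effect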
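1536-well qHTS counterscreen of the MLSMR; 200 cells/uL, 12 h pre-incubation, 23 nL cpd, 24 h at 37 deg C 5% CO2, luciferase detection reagent, 12 min RT, luminescence. Inhibition = undesired.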
TRPML1 agonist: activates the human TRPML1 channel; Q9GZU1; TRPML1-expressing cells, Ca2+ dye fluorescence, FDSS; activation, % (test concentration not listed); hit rate 0.12% among 410,000; AID 624414; in the data active = activation above about 50%; inconclusive = mostly about 30% to 49%; note: 0% is about no effect
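Agonist activity was taken from a 110 s kinetic Ca2+ dye read on the FDSS after pinning compounds onto TRPML1-DL cells. The cells were seeded at 1,500/well with Tet inducer, incubated about 16 h, then dye-loaded at room temperature.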
GLP1R inv ag: acts as inverse agonist at human GLP-1 receptor; HEK293 GLP-1R CRE-luciferase, luminescence, 24 h; GLP-1R form is constitutively active; Potency, µM (titrated, usually from 38.3 µM), inactives show at the top dose activity change, negative = inhibition, actives largely listed as inhibitors; hit rate 1.6% among 410,000; AID 624417; note: potency is the fitted concentration of half-maximal effect; % is set by controls: 0 for no effect and ±100 for the full control effect; nearly all actives have a fitted effect of over 55% in size
Target sequence (P43220 whole entry, looked up): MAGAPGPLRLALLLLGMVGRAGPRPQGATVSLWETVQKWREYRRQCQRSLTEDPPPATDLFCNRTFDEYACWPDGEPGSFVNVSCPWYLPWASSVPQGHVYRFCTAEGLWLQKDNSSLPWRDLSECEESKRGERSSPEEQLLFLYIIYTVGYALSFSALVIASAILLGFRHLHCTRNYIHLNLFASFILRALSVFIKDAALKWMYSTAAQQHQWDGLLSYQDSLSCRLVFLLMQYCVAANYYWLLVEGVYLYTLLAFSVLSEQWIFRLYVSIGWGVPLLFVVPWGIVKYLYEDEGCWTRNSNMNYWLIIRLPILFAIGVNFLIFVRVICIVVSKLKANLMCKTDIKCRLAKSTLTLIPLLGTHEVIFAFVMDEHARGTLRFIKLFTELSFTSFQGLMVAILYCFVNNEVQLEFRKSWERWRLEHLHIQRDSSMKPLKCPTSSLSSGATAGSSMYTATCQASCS
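Using stably transfected HEK293 (constitutively active GLP-1R, cAMP-luciferase reporter), compounds were incubated 24 hr and luciferase measured by luminescence.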
GLP-1R agonist: agonists of human GLP-1 receptor. P43220. HEK293 GLP-1R CRE-luciferase, luminescence, 4-6 h; cells express a hypersensitive GLP-1R form. Potency, µM (titrated, usually from 45.6 µM), for the others: top-dose activation, actives largely listed as activators. hit rate 0.007% among 380,000. AID 624172; note: potency is the fitted concentration of half-maximal effect; % of control where 0% means no effect
* = called active by the depositor; ? = inconclusive; . = not tested or not shown. Unless noted, calls come from the whole dose curve; as a rule, active = well fitted curve in the direction sought with a large enough effect; inconclusive = small, poorly fitted or top-dose-only effect, or another doubt; inactive = no such curve, though single readings can be large; an effect the other way counts as inactive or inconclusive.

SMILES	TRPML1 inh	HEK293 tox	TRPML1 agonist	GLP1R inv ag	GLP-1R agonist
CCc1ccc(NC(=S)NC(=O)c2c(-c3ccccc3Cl)noc2C)cc1	-12	-7%	1	10µM*	11%
COc1ccc(-c2nc3ccccn3c2Nc2ccccc2C)cc1	.	.	0	.	.
Cc1ccc2c(c1)C(=O)N1[C@H]3c4ccccc4OC[C@@H]3[C@H](c3ccccc3)[C@]1(C)C(=O)N2	15	11%	0	11µM*	-3%
COc1ccccc1C(=O)c1c(N)c(-c2nc(-c3ccccc3)cs2)c2ccccn12	?	-9%	2	?	.
COc1ccc(C(=O)Nc2ccc3c(c2)OCCO3)cc1	1	-40%	0	13µM*	-7%
Cc1nn(C)c(C)c1S(=O)(=O)N(CC(=O)N1CCN(c2ccccc2)CC1)c1ccc(C(C)C)cc1	-10	-1%	0	-4%	.
COc1ccccc1N1CCN(c2ncnc3c2c(-c2ccccc2)cn3-c2cccc(Cl)c2)CC1	14	1%	20	-9%	.
O=C(Nc1nccs1)c1cc(-c2ccco2)nc2ccccc12	17	-8%	0	-31%	-13%
CC(C)Cn1cc(C(=O)N2CCN(c3cccc(Cl)c3)CC2)c2c3ccccc3n(C)c2c1=O	1	-17%	3	10µM*	.
C=C(C)COc1ccc(-c2ncncc2Oc2ccc(OC)cc2)c(O)c1	35	30%	6	10µM*	-1%
FC(F)(F)COc1cc(-c2nnc(SCc3ccccc3)n2Cc2ccco2)cc(OCC(F)(F)F)n1	77	5%	4	10µM*	13%
Cc1ccc(OCCNC(=O)c2ccc(COc3ccccc3)o2)cc1	-7	-1%	1	?	5%
CCN(CC)c1ccc(C(=O)O)cc1	-15	9%	0	9%	-5%
O=C(Nc1ccc(NC(=O)c2ccco2)cc1)c1ccco1	-8	-7%	0	20%	-3%
CN(Cc1ccccc1)c1nc2c(S(=O)(=O)c3cccc(Cl)c3)nnn2c2ccsc12	-30	6%	0	20%	.
CC(C)(C)OC(=O)N1CCC(c2c(C(=O)N3CCN(c4ccccn4)CC3)cnn2-c2cccc(F)c2)CC1	-2	5%	2	3%	.
O=C(Nc1ccc(Cl)cc1)NC1CCCC1Cc1ccco1 (configuration not stated)	-4	10%	0	5.6µM*	-7%
Cc1nc(-c2ccc(C)c(S(=O)(=O)N3CCC(C(=O)NCc4ccc(F)cc4)CC3)c2)no1	-20	5%	2	16%	.
Cc1ccc(C2CC2/C(=N/O)c2ccc(F)cc2)cc1 (configuration not stated)	-3	-2%	3	10µM*	20%
Cc1ccc(NCc2cccn2-c2nnc(N3CCC(C(=O)NCCc4ccc(Cl)cc4)CC3)s2)cc1	2	-13%	0	10µM*	.
COc1cccc(Cn2cnc3c(cnn3C(C)(C)C)c2=O)c1	-12	.	0	.	.
Cc1ccc(CNC(=O)c2ccc(-c3nc(CN4CCc5ccccc54)c(C)o3)cc2)cc1	18	-7%	2	-25%	-7%
C=CCc1cccc(/C=N/NC(=O)CNc2cccc3ccccc23)c1O	-22	?	0	?	1%
NS(=O)(=O)c1ccc(CCNCc2ccccc2OCc2ccc(Cl)cc2)cc1	9	-29%	0	7.9µM*	-5%
COc1cc(OC)c(OC)cc1/C=c1\[nH]c(=O)/c(=C/c2cc(OC)c(OC)cc2OC)[nH]c1=O	.	.	0	.	.
SMILES	TRPML1 inh	HEK293 tox	TRPML1 agonist	GLP1R inv ag	GLP-1R agonist
Nc1nc(N)c2c(ccc3c2ccn3Cc2cccc([N+](=O)[O-])c2)n1	.	?	0	0.5µM*	-11%
c1ccc(CN=C2NN=C(c3cc4ccccc4o3)CS2)cc1	-7	-2%	1	22%	-1%
OCc1ccc(O)c2ncccc12	20	?	-1	10µM*	-23%
Cc1ccc(-n2ncc(C(=O)Nc3cc(Cl)ccc3Cl)c2C2CCNCC2)cc1	-1	0%	0	7.1µM*	0%
O=C(NC1CCCC1)c1cccc(Oc2ccccc2)c1	-1	-3%	2	10µM*	21%
Cc1ncoc1C(=O)NC1CCCc2c1cnn2-c1ccc(C(C)(C)C)cc1 (configuration not stated)	39	11%	1	5µM*	5%
COc1cc(/C=N/NC(=S)NC2CC3CC2C2C=CCC32)ccc1O (configuration not stated)	-12	4.5µM*	3	?	?
CC(=O)Nc1sc(/C(C#N)=C/c2ccc(Cl)c(Cl)c2)nc1-c1ccc(C)cc1	?	203%	75*	18%	-5%

Bioassay records from PubChem.
